# Screening results deposited in PubChem BioAssay by several laboratories.
# A selection: hits, their analogues and other compounds. The true share with any hit is near 2.8%.
# CF NFkB inh: inhibitors of PAF-induced NF-kB signaling, primary screen, cell-based, GFP fluorescence, uHTS. KKLEB NF-kB-GFP reporter, GFP fluorescence overnight. inhibition, % at 5 µM. AID 588850, 2011. actives 0.86% (n = 360,000);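 active means at least 50% inhibition at 5 µM, scaled per plate between neutral and stimulator controls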;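 further: PAF is a Pseudomonas aeruginosa culture filtrate used as stimulus; plate controls were PAF-stimulated DMSO wells for no effect and unstimulated DMSO wells for full effect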
# HIF-2a block: HIF-2a reporter inhibitors, primary screen, luminescence, 786-0 RCC cells; actives 0.72% (n = 360,000); 786-0 RCC cells HIF-2a reporter, luciferase luminescence, overnight; AID 624352, 2012; inhibition, % at 18.8 µM;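 active means inhibition of the luminescence signal of 40% or more relative to plate controls, in a single-dose primary screen at 18.75 µM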
# KKLEB cytotox: cytotoxicity in KKLEB CF airway cells, primary screen, cytotoxicity control for CF NF-kB inhibitor project, cell-based, uHTS, fluorescence assay plates | KKLEB CF airway cells viability, ATPlite luminescence, overnight; stronger effect = lower value; cells stimulated with P. aeruginosa culture filtrate | activity change (cytotoxicity), % at 5 µM | actives 0.36% (n = 360,000) | AID 602141, 2011;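 active means corrected activity change at or below -50% at 5 µM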
# Peg3 prom inh: Peg3 promoter-driven luciferase inhibitors, primary screen, cell-based, HeLa, luciferase luminescence; HeLa PEG-Prom luciferase reporter, overnight; inhibition, % at 20 µM; actives 1.7% (n = 360,000);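 active means inhibition of at least 50% at 20 µM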
# Beta2AR agonist: beta2AR agonists driving receptor internalization, primary screen, cell-based, FAP fluorogen, flow cytometry; response, % (concentration not given with the values); Beta-2 adrenergic receptor (Homo sapiens), P07550; AID 504454, 2011; Am2.2-beta2AR cells; actives 0.43% (n = 340,000);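 active means response above a set limit, near 3 SD of response in nonfluorescent compounds, cut at about 42% in these data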
# Target sequence (P07550 whole entry, looked up): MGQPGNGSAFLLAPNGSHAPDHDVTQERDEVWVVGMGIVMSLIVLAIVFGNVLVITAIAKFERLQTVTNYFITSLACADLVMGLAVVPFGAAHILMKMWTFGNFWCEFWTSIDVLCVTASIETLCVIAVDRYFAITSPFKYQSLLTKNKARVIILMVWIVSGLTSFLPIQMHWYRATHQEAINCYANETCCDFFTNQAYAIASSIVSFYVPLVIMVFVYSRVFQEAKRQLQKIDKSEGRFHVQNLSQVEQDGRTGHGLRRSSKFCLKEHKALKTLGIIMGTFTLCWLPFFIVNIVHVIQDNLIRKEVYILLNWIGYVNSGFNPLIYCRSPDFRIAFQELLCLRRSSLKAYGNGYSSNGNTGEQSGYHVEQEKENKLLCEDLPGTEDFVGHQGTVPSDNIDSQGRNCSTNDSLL
# TRPM1 prom inh: inhibitors of MITF-dependent TRPM1 promoter reporter, primary screen, cell-based, SK-MEL-5, single point, luciferase | actives 0.83% (n = 330,000) | SK-MEL-5 TRPM1 promoter luciferase, 24 h | AID 488899, 2010 | inhibition, % at 12.5 µM;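 active means mean inhibition across replicates of 60% or more, whatever share of single replicates reaches that level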
# Mdm2 MdmX conf: retested Mdm2-MdmX interaction blockers, confirmation, cell-based, luminescence, single concentration, set 2; shares compounds with HIF-2a block; SaOS-2 split-luciferase Mdm2/MdmX complementation; inhibition, % at 8 µM; actives 99% (n = 740);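 active means mean inhibition of the luminescence signal across two replicates at or above 26 percent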
# HIF-2a inh conf: HIF-2a reporter inhibitor retest, confirmation, luminescence, 786-0 RCC cells. shares compounds with HIF-2a block. HIF-2a luciferase reporter luminescence, overnight. inhibition, % at 18.8 µM. actives 56% (n = 1,800);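 active means mean inhibition across four replicates of at least 40 percent at the single tested concentration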
# HIF-1a counter: HIF-1a luciferase reporter signal reduction – MiaPaCa-2 cells, single concentration, counter-screen for HIF-2a inhibitor project, confirmation; MiaPaCa-2 HIF-1a luciferase reporter, desferoxamine, overnight; shares compounds with HIF-2a block; AID 651589, 2012; inhibition, % at 18.8 µM; actives 72% (n = 1,800);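 active means mean inhibition of the reporter signal across four replicates at the single tested dose of 50% or more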
# Starred values were filed as active, the others as inactive; nt = no result shown; ! = not confirmed by another sample.
SMILES,CF NFkB inh,HIF-2a block,KKLEB cytotox,Peg3 prom inh,Beta2AR agonist,TRPM1 prom inh,HIF-2a inh conf,HIF-1a counter,others
CCOc1ccc2nc(SCc3ccc(CC(=O)O)cc3)c(C#N)cc2c1,16,83*,-3,13,19,1,89*,57*,
CCOc1ccc(NC(=O)CC2C(=O)N(c3ccc(OCC)cc3)C(=S)N2C2CC2)cc1 (stereo not drawn),0,4,-2,3,3,4,nt,nt,
CC(=O)OCCCNc1cc(Sc2nc3ccccc3s2)c2nonc2c1[N+](=O)[O-],2,32,2,105*,-242,22,nt,nt,Mdm2 MdmX conf=103*
Cc1nc(Sc2ccccc2)c(C#N)c(C)c1[N+](=O)[O-],6,8,-14,3,2,-11,nt,nt,
CCCCCCSc1cc(-c2nc3cnccn3c2NCCCC)ccc1OC,-17,10,5,1,-28,-6,nt,nt,
c1ccc2c(c1)ccc1[nH]c3c(c12)CCCC3,-46,-97,-2,-40,12,-2,nt,nt,
COC(=O)[C@]12CCCCC=C1N(Cc1ccccc1)C(=O)[C@H](CC(=O)NCC1CCCCC1)C2,nt,0,nt,nt,nt,nt,nt,nt,
COc1ccc(C(=O)Nc2nc(C)cs2)cc1S(=O)(=O)N1CCOCC1,1,-1,-5,-2,nt,nt,nt,nt,
COc1ccc(N2CCN(c3cc(C)c4ccc(O)cc4n3)CC2)cc1,1,-9,16,-14,-5,nt,nt,nt,
O=[N+]([O-])/C=C/c1cn(Cc2ccccc2)c2ccccc12,-6,43*,-8,55*,83*,19,71*,105*,
CCOC(=O)C1CCN(C(=O)Nc2ccc3snnc3c2)CC1,-2,52*,4,10,0,-2,50*,12,
Cc1cc(C)c(C(CC(=O)c2cccs2)C(C#N)C#N)c(C)c1 (stereo not drawn),61*,76*,-54*,-12,7,-39,-39,102*,
CCN1CCN(CCCNC(=O)c2ccc(/C=C3/Sc4ccccc4N(Cc4ccccc4F)C3=O)cc2)CC1,23,91*,-12,59*,47*,42,-21,102*,
COc1ccccc1CNc1nc(NCc2ccc(NC(C)=O)cc2)c2sccc2n1,-27,57*,-20,72*,nt,nt,14,70*,
COc1cc(C=C2C(=O)C=CC2=O)ccc1O,nt,84*,nt,nt,nt,nt,99*,95*,
COc1ccc2nc(-c3ccc(N)cc3)[nH]c2c1,-22,70*,6,-117,-4,32,80*,17,
CCN1CCN(Cc2ccc(NC(=O)c3cc(NC(=O)c4cncc(-c5ccc(C#N)cc5)c4)cc(OC)c3)cc2C(F)(F)F)CC1,57*!,89*!,-73*!,106*,39,97*,17,98*,
CC1(C(=O)NS(=O)(=O)c2cccc(OC(F)F)c2)CCN1C(=O)c1ccccc1CCc1ccccc1 (stereo not drawn),22,16,-1,15,nt,nt,nt,nt,
O=C(Nc1ccc(F)cc1)C(c1cc2ccccc2o1)N1CCN(c2ccncc2)CC1 (stereo not drawn),nt,-16,nt,nt,nt,nt,nt,nt,
O=C(O)c1ccc(CN2C[C@@H](CO)O[C@@H](n3cnc4c(N5CCOCC5)ncnc43)C2)cc1,-24,7,18,5,nt,nt,nt,nt,
CN(C(=S)NC(=O)c1ccccc1)C1CCCCC1,-21,50*,-12,29,5,-3,0,13,
COc1cc(OCc2ccccc2)c(C(=O)/C=C/c2ccc3c(c2)OCO3)c(OC)c1OC,12,52*,-4,39,15,-9,40*,53*,
CCOC(=O)[C@]12CCC=C1N(Cc1ccc(Cl)cc1Cl)C(=O)[C@H](CC(=O)NCC13CC4CC(CC(C4)C1)C3)C2,nt,-12,nt,nt,nt,nt,nt,nt,
CCc1ccc(/C=C/c2c([N+](=O)[O-])c(=O)n(C)c(=O)n2C)cc1,19,46*,7,25,15,9,36,32,
CCc1nc2c(OCCOC)cccn2c1N(C)C(=O)c1ccco1,2,9,7,0,nt,nt,nt,nt,
SMILES,CF NFkB inh,HIF-2a block,KKLEB cytotox,Peg3 prom inh,Beta2AR agonist,TRPM1 prom inh,HIF-2a inh conf,HIF-1a counter,others
COc1ccc(NC(=S)N2CCN(c3ccc4c(c3)C3CCN(C(=O)OCc5ccccc5)C4C3)CC2)c(OC)c1 (stereo not drawn),12,-164,-6,-204,nt,nt,nt,nt,
CCCc1ccc(-c2ccc(/C=C/C(=O)O)cc2)nc1,-13,87*,-11,39,2,86*,89*,91*,
COCCNC(=O)c1c[nH]c2ccc(S(=O)(=O)N3CCc4ccccc43)cc2c1=O,0,47*,15,51*,6,44,18,93*,
CCn1cc(C(=O)NCCCO)c(=O)c2cc(F)c(N3CCN(C)CC3)cc21,-16,-7,1,-3,-6,-4,nt,nt,
COc1ccc(-n2ncc(Cl)c(Cl)c2=O)cc1,89*,95*,-78*,105*,nt,nt,96*,107*,Mdm2 MdmX conf=102*
Cc1ccc(-c2csc(N3CCN(c4cc5c(cc4Cl)nc(C)n5CCN4CCCCC4)CC3)n2)cc1,14,1,-26,-2,18,-8,nt,nt,
Cc1cc(Br)cn2c(Cc3ccccc3)c(-c3cccc(Cl)c3)nc12,nt,4,nt,nt,nt,nt,nt,nt,
COc1cc(OC)cc(C(=O)NC(=S)NNC(=O)[C@H]2C[C@@H]2c2ccccc2)c1,19,9,-4,28,0,9,nt,nt,
